One compound from PubChem BioAssay (NCATS) can be followed below.

Experiment [1] is described as follows: qHTS assay for small molecule antagonists of peroxisome proliferator-activated receptor delta signaling (AID 588535; active = well fitted inhibition curve with a large enough effect in the signal ratio, with a control signal flat, not every such curve was filed as active; the % refers to the signal ratio;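 for max response: cells co-treated with a PPAR-delta agonist as stimulator during compound exposure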). To be noted: HEK293T PPARd-UAS-bla, beta-lactamase FRET ratio, 18 h; 460 nm channel. A digest of the protocol:
(§1)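 Compounds tested in titration on PPAR-delta-UAS-bla HEK293T cells grown in charcoal/dextran-stripped serum (2%); beta-lactamase activity read via CCF4 emission at 460 and 530 nm.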
(In general: In qHTS, concentration-response curves come from the screen itself.)

The target of experiment [2] is Peroxisome proliferator-activated receptor delta (Homo sapiens) (UniProt Q03181). Described as above. The following applies: HEK293T PPARd-UAS-bla, beta-lactamase FRET ratio, 18 h; series mostly up to 76.7 µM. A digest of the protocol:
as §1

The target of experiment [3] is Vitamin D3 receptor (Homo sapiens) (UniProt P11473). In words: qHTS assay for small molecule antagonists of vitamin D receptor signaling (AID 588541; calls by dose curve;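 note: receptor activated by calcitriol during compound treatment; % is set by controls: 0 for no effect and ±100 for the full control effect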). To be noted: HEK293T VDR-UAS-bla, beta-lactamase ratio, antagonist mode; series mostly up to 76.7 µM. In outline: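 VDR-UAS-bla HEK293T cells (2000/well, 2% charcoal-stripped FBS) were treated with titrated compounds plus 1-alpha,25-dihydroxyvitamin D3 (50 nM or 3 nM final) for 16 h at 37 C. CCF4 beta-lactamase fluorescence was read; Hill fits gave IC50.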
Sequence of Vitamin D3 receptor (Homo sapiens) (P11473 whole entry, looked up): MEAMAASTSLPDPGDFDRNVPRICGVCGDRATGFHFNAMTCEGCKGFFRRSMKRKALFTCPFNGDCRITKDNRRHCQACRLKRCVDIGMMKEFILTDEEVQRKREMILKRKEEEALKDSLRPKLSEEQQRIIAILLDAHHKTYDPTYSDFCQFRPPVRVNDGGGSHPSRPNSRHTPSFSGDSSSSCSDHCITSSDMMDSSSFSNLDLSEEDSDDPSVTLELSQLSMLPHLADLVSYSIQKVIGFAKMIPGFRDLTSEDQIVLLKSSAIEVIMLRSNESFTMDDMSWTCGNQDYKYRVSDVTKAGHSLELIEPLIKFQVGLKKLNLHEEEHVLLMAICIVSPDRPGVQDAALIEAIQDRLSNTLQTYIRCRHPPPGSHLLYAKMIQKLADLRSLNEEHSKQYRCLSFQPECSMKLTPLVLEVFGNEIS

The target is the same in experiment [4]. In words: qHTS assay for small molecule agonists of vitamin D receptor signaling (AID 588543; calls by dose curve;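 note: 0% = DMSO basal and 100% = reference agonist control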). To be noted: HEK293T VDR-UAS-bla, beta-lactamase ratio, 16 h; series mostly up to 76.8 µM. In outline: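 qHTS in agonist mode: compound titrations stimulate a VDR-driven β-lactamase reporter in HEK293T cells over 16 h at 37 °C. Response normalized to 50 nM 1α,25-dihydroxyvitamin D3 = 100%, DMSO = 0%; Hill fitting gives EC50 and maximal response.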

The nature of experiment [5]: qHTS assay for small molecule agonists of retinoid X receptor alpha signaling (AID 588544; calls by dose curve;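 for activation: 0% = DMSO basal wells and 100% = reference agonist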). To be noted: HEK293T RXRa-UAS-bla, beta-lactamase reporter, 18 h; 530 nm emission.
Experiment [6] concerns the target Retinoic acid receptor RXR-alpha (Homo sapiens) (UniProt P19793). The description is as above. The following applies: HEK293T RXRa-UAS-bla, beta-lactamase reporter, 18 h; series mostly up to 76.7 µM.
Experiment [7] addresses Thyroid hormone receptor beta (Homo sapiens) (UniProt P10828). In words: qHTS assay for small molecule agonists of thyroid hormone receptor beta signaling (AID 588545; calls by dose curve;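 note: 0% = DMSO only and 100% = 10 nM T3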). The following applies: TR-UAS-bla GripTite HEK 293, beta-lactamase ratio, agonist mode, 18 h, percent of T3 response, DMSO as zero; series mostly up to 76.7 µM. In outline:
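TR-UAS-bla-GripTite HEK 293 cells in medium with 2% charcoal/dextran FBS, 0.1 mM NEAA and 1 mM sodium pyruvate were treated with titrated compounds for 18 hrs at 37 C. Beta-lactamase reporter was read with CCF4 dye (ex 405, em 460/530 nm); EC50 from Hill fits.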

Experiment [8] deals with Voltage-gated inwardly rectifying potassium channel KCNH2 (Homo sapiens) (UniProt Q12809). Kind of experiment: qHTS Assay for Small Molecule Inhibitors of the Human hERG Channel Activity (AID 588834).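 Note: top concentration of the series differs between compounds; % is set by controls: 0 for no effect and ±100 for the full control effect; lower thallium flux fluorescence means stronger hERG block; nearly all actives have a fitted effect of over 50% in size.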 To be noted: U2OS BacMam hERG, FluxOR thallium flux fluorescence; series mostly up to 46.1 µM. In outline: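 Cells were infected with hERG-BacMam virus for 4 hrs at room temperature, grown overnight, then seeded at 2000/well. After dye loading and roughly 10 min compound treatment, thallium influx was triggered and fluorescence recorded.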
Sequence of Voltage-gated inwardly rectifying potassium channel KCNH2 (Homo sapiens) (Q12809 whole entry, looked up): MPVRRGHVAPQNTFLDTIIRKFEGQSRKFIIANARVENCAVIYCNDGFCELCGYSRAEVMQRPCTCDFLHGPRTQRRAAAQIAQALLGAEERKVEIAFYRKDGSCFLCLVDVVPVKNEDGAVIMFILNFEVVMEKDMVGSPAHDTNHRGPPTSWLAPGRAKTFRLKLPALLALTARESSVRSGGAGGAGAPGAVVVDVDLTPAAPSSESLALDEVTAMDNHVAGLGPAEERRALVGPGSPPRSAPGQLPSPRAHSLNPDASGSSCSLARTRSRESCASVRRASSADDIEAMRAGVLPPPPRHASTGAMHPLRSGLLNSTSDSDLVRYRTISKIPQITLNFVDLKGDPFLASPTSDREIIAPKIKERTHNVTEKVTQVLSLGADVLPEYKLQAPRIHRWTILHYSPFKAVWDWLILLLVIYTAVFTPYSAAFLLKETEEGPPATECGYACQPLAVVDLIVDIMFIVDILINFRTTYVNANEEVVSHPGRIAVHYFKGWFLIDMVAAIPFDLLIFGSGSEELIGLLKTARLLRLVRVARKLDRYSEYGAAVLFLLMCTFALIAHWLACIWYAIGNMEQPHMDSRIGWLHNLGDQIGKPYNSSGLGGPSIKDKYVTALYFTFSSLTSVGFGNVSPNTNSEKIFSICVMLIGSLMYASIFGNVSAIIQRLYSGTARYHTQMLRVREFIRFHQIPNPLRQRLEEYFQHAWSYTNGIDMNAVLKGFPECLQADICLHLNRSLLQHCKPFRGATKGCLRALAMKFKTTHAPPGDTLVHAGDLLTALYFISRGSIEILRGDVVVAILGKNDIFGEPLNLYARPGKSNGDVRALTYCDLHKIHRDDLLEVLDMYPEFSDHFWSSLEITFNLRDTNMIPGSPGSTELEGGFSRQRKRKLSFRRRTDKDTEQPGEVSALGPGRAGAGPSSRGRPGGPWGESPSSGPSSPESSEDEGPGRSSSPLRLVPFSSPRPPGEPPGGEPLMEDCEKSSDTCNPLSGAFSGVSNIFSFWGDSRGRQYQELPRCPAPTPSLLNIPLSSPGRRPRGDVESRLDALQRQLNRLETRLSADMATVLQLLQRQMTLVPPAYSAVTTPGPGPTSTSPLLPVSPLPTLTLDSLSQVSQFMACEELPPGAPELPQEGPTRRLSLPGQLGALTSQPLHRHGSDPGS

A short description of experiment [9]: qHTS assay for small molecule agonists of the antioxidant response element (ARE) signaling pathway (AID 651741; active = well fitted activation curve with a large enough effect in the signal ratio; the % refers to the signal ratio; note: potency is the fitted concentration of half-maximal effect). The following applies: HepG2 ARE-bla reporter, beta-lactamase FRET ratio, 16 h. In outline:
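Beta-lactamase reporter expression driven by the antioxidant response element in HepG2 cells was detected by fluorescence with LiveBLAzer B/G FRET substrate (2 h, room temperature) following 16 h compound treatment at 37 C.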

Experiment [10] is described as follows: qHTS assay for small molecule activators of the p53 signaling pathway (AID 651743; active = well fitted activation curve with a large enough effect in the signal ratio, not every such curve was filed as active; the % refers to the signal ratio; note: potency is the fitted concentration of half-maximal effect). The following applies: HCT-116 p53RE-bla, beta-lactamase FRET ratio, 16 h; activation: stronger effect = higher value. In outline:
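Here HCT-116 cells with an integrated p53-responsive beta-lactamase gene were incubated with compounds (16 hours, 37 C) after a 5-hour plating period; beta-lactamase activity was detected as fluorescence intensity via B/G FRET substrate.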

The nature of experiment [11]: qHTS assay for small molecule activators of the nuclear factor-kappa B (NF-kB) signaling pathway (AID 651749; active = well fitted activation curve with a large enough effect in the signal ratio; the % refers to the signal ratio; note: % of control where 0% means no effect). To be noted: NF-kB-bla ME-180 cells, beta-lactamase FRET ratio, 16 h; stronger effect = higher value. In outline:
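Beta-lactamase reporter expression, controlled by NF-kB response elements in ME-180 cells, was quantified fluorometrically via FRET disruption; cells at 2,000/well had been incubated with 23 nL test compound for 16 hr.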

The nature of experiment [12]: qHTS assay for small molecule disruptors of the mitochondrial membrane potential - 1 hr assay (AID 651754; calls by dose curve; note: potency is the fitted concentration of half-maximal effect; nearly all actives have a fitted effect of over 35% in size). To be noted: series mostly up to 92.2 µM. In outline:
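Read-out: dye fluorescence at 490 nm ex/535 nm em (monomers) and 540 nm ex/590 nm em (aggregates) in HepG2 cells. Compound exposure 1 hr at 37C, followed by 30 min dye loading.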

Experiment [13] addresses Tumor necrosis factor (Homo sapiens) (UniProt P01375). Kind of experiment: qHTS assay to identify small molecules that stimulate Tumor Necrosis Factor-alpha (TNF-alpha) secretion (AID 651757; active = well fitted curve in the direction sought with a large enough effect in the signal ratio; the % refers to the signal ratio; note: 0% is about no effect). The following applies: Human cells, HTRF 665/615 ratio; series mostly up to 92.2 µM. A digest of the protocol: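 THP-1 cells, 3000/well; compound 17 hrs, 37 C; add cryptate/XL665 anti-TNF-alpha antibody pair; 3 hr RT; TR-FRET (HTRF) read of secreted TNF-alpha. Quantitative HTS format.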

Experiment [14] is described as follows: qHTS assay to identify small molecules that stimulate interleukin-8 (IL-8) secretion (AID 651758; active = well fitted activation curve with a large enough effect in the signal ratio; the % refers to the signal ratio; note: 0% is about no effect). The following applies: HTRF ratio (665/615); series mostly up to 92.2 µM. A digest of the protocol: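 Quantitative HTS in THP-1 monocytic cells at 2000 cells per well, with 16 hrs compound incubation at 37 C. IL-8 in the medium was then quantified by HTRF immunoassay, read after 1-3 hrs at room temperature.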

The target of experiment [15] is Peroxisome proliferator-activated receptor alpha (Homo sapiens) (UniProt Q07869). In words: qHTS assay for small molecule agonists of the peroxisome proliferator-activated receptor alpha (PPARalpha) signaling pathway (AID 651778). Note: % of control where 0% means no effect. To be noted: PathHunter PPARalpha complementation, chemiluminescence, 6 h; stronger effect = higher value. A digest of the protocol: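 Cells plated at 2,000/well and held overnight at 37 C, 5% CO2, then compound added by pin tool for 6 hr; after PathHunter detection reagent and 60 min at room temperature, chemiluminescence from enzyme complementation was read.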
Sequence of Peroxisome proliferator-activated receptor alpha (Homo sapiens) (Q07869 whole entry, looked up): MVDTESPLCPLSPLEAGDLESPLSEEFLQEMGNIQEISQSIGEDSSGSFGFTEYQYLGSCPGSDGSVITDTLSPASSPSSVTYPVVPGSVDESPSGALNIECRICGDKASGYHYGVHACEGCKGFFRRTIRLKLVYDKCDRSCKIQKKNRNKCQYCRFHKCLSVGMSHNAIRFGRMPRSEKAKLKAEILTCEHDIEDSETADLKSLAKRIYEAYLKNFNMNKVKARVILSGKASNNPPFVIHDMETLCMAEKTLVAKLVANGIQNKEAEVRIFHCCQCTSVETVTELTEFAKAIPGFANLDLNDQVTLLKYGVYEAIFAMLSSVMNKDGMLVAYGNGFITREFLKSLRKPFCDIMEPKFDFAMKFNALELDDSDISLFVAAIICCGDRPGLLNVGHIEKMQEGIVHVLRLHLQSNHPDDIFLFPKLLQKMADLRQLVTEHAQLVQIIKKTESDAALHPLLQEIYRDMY

Experiment [16] is described as follows: qHTS assay for small molecule agonists of the antioxidant response element (ARE) signaling pathway measured by Nrf2-dependant transcriptional activity (AID 720636; active = well fitted curve in the direction sought with a large enough effect in the repeat runs; an effect the other way counts as inactive or inconclusive; note: % of control where 0% means no effect). The following applies: ARE-luc HepG2, Nrf2 luciferase reporter, 16 h; series mostly up to 92.4 µM. A digest of the protocol: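 HepG2 ARE-luc reporter line, 1% dialyzed FBS; 6 hr attachment at 37 C, compound pinned in, 16 hr at 37 C/5% CO2; ONE-Glo, 30 min RT, luminescence read.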

The nature of experiment [17]: qHTS assay for small molecule antagonists of the retinoid-related orphan receptor gamma (ROR-gamma) signaling pathway - cell viability counter screen (AID 720652; active = well fitted curve in the direction sought with a large enough effect in the repeat runs; an effect the other way counts as inactive or inconclusive;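 note: CHO reporter cells with doxycycline-induced ROR-gamma expression; compound exposure lasted 16 hr before ATP read; % is set by controls: 0 for no effect and ±100 for the full control effect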). The following applies: RORgamma reporter cell line viability counter screen; series mostly up to 92.2 µM. A digest of the protocol:
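CHO RORE-LUC/TET-ROR line, 1,000 cells/well, 37 C 5% CO2 5 hr; cpd or DMSO + doxycycline induction, 16 hr. CellTiter-Glo, 30 min RT, luminescence = ATP content.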

Experiment [18] can be described thus: qHTS assay for small molecule agonists of the antioxidant response element (ARE) signaling pathway measured by Nrf2-dependant transcriptional activity - cell viability counter screen (AID 720653; active = well fitted curve in the direction sought with a large enough effect in the repeat runs; an effect the other way counts as inactive or inconclusive; note: % is set by controls: 0 for no effect and ±100 for the full control effect). To be noted: ARE-bla HepG2 viability, CellTiter-Glo ATP luminescence, 16 h; stronger effect = lower value. In outline: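 ARE-bla HepG2 cells (2,000/well) rested 5 hrs at 37C/5% CO2, then exposed to compounds in DMSO for 16 hrs. Viability was read in the same wells as intracellular ATP by luminescence, 30 min at room temperature after reagent addition.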

A short description of experiment [19]: qHTS assay for cell viability of HEK293 cells (AID 743288). Note: % is set by controls: 0 for no effect and ±100 for the full control effect; nearly all actives have a fitted effect of over 50% in size. To be noted: ATP luminescence (CellTiter-Glo), 18 h, stronger effect = lower value. A digest of the protocol: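 Quantitative high-throughput screen: compounds were pinned onto parental HEK293 cells (2,000 per well) after a minimum 5 h settling at 37 C, incubated 18 h at 37 C, and intracellular ATP measured by luciferase luminescence.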

The nature of experiment [20]: qHTS assay for cell viability of the p53RE-bla HCT-116 cell line (AID 743292). Note: potency is the fitted concentration of half-maximal effect; nearly all actives have a fitted effect of over 55% in size. The following applies: p53RE-bla HCT-116 viability, ATP luminescence, 16 h; series mostly up to 95 µM. A digest of the protocol: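 Luminescent ATP quantitation (CellTiter-Glo) served as the viability read-out; reagent was added after 16 h compound exposure at 37 C and read after 30 min at room temperature. Cells: p53RE-bla HCT-116, 4,000 per well.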

Experiment [21] can be described thus: Counterscreen qHTS for small molecule stabilizers of the endoplasmic reticulum resident proteome: GLuc-NoTag assay (AID 1508627).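 Note: 0% = thapsigargin alone and -100% = DMSO vehicle control.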 The following applies: Gaussia luciferase NoTag secretion counterscreen, luminescence, thapsigargin 100 nM for final 4 h; series mostly up to 76.4 µM. In outline:
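Secreted GLuc lacking the SERCaMP modification is measured in SH-SY5Y cells exposed to compound for 19 h and then to thapsigargin (100 nM, 4 h) to deplete ER calcium; hits retested at 11 concentrations, up to 76.6 uM.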
In general terms: A counterscreen serves to expose hits that act by an unwanted route or on another target.

Experiment [22] can be described thus: Confirmatory qHTS for small molecule stabilizers of the endoplasmic reticulum resident proteome: Secreted ER Calcium Modulated Protein (SERCaMP) assay (AID 1508628).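 Note: SH-SY5Y cells given compound 16 h then thapsigargin 100 nM for 4 h; % is set by controls: 0 for no effect and ±100 for the full control effect; nearly all actives have a fitted effect of over 40% in size.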 To be noted: SERCaMP secreted luciferase ER calcium/proteostasis reporter; series mostly up to 76.3 µM. In outline:
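GLuc-SERCaMP-expressing SH-SY5Y cells, pretreated 16 h with compound, are challenged with thapsigargin to empty ER calcium stores; after 4 h, coelenterazine is added directly to the medium and luminescence is imaged.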

Experiment [23] in a line: Cell Viability qHTS for small molecule stabilizers of the endoplasmic reticulum resident proteome (AID 1508629).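 Note: human SH-SY5Y neuroblastoma cells carrying the GLuc-SERCaMP reporter; compound exposure about 46 h in total before the viability read; % is set by controls: 0 for no effect and ±100 for the full control effect.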 To be noted: cell viability counter-screen, 100 nM thapsigargin for final 4 h.
Experiment [24] has as its target Nuclear receptor subfamily 1 group I member 2 (Rattus norvegicus) (UniProt Q9R1A7). In words: qHTS assay for small molecule activators of the rat pregnane X receptor (rPXR) signaling pathway (AID 651751; call rule not given here; note: 0% is about no effect). The following applies: rPXR reporter cells, luciferase (One-Glo), 24 h.

Values joined by “and” are separate entries in the source; they are usually repeats but may differ in a detail not shown here. Identical values can stand only once. Records with an inconclusive call do not appear. Active and inactive are the calls of the source. Unless noted, calls come from the whole dose curve; as a rule, active = well fitted curve in the direction sought with a large enough effect; inconclusive = small, poorly fitted or top-dose-only effect, or another doubt; inactive = no such curve, though single readings can be large; an effect the other way counts as inactive or inconclusive.

Sequence of Peroxisome proliferator-activated receptor delta (Homo sapiens) (Q03181 whole entry, looked up): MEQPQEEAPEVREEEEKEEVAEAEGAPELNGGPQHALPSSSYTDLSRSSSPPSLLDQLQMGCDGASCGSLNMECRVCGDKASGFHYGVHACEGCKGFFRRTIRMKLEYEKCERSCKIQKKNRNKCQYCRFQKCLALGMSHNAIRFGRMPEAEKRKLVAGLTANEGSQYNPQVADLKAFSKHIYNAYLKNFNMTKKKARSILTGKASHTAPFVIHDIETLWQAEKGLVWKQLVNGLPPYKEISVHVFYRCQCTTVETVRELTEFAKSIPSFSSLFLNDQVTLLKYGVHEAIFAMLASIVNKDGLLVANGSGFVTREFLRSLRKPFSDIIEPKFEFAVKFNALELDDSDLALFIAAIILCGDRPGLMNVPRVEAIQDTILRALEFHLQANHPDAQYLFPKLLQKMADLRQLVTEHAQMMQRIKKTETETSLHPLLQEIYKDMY
Sequence of Retinoic acid receptor RXR-alpha (Homo sapiens) (P19793 whole entry, looked up): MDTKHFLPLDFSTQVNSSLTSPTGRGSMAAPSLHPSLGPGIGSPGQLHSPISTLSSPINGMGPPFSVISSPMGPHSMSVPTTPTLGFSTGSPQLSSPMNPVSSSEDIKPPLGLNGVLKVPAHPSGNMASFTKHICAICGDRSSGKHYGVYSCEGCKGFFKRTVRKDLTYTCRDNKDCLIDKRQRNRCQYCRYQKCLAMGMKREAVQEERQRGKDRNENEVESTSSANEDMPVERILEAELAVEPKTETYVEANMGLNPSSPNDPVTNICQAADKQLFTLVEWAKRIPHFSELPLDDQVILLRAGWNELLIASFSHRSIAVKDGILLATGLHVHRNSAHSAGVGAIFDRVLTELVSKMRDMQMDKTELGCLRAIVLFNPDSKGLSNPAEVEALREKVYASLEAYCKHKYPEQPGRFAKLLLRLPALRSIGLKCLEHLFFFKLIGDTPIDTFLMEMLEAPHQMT
Sequence of Nuclear receptor subfamily 1 group I member 2 (Rattus norvegicus) (Q9R1A7 whole entry, looked up): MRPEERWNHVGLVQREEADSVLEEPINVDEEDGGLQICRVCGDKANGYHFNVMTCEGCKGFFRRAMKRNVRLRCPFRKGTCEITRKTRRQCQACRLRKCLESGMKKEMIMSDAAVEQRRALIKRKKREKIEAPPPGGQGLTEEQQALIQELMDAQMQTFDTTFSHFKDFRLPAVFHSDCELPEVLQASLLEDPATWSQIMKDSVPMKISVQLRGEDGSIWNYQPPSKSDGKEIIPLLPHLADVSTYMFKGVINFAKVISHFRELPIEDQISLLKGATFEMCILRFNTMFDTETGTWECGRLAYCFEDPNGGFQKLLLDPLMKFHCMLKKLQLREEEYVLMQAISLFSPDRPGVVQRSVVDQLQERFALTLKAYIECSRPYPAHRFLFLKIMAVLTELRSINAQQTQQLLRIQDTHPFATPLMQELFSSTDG
Sequence of Thyroid hormone receptor beta (Homo sapiens) (P10828 whole entry, looked up): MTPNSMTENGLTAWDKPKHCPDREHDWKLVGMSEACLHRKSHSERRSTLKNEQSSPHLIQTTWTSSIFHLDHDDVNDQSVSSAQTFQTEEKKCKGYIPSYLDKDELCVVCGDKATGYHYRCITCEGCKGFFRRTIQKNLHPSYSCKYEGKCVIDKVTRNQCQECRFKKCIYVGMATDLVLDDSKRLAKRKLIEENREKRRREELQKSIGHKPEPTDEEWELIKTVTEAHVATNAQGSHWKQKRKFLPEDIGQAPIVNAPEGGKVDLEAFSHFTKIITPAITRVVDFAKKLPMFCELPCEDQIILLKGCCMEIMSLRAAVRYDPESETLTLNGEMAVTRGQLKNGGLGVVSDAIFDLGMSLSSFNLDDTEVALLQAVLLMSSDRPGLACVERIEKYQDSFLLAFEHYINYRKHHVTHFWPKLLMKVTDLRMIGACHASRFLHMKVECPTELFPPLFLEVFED
Sequence of Tumor necrosis factor (Homo sapiens) (P01375 whole entry, looked up): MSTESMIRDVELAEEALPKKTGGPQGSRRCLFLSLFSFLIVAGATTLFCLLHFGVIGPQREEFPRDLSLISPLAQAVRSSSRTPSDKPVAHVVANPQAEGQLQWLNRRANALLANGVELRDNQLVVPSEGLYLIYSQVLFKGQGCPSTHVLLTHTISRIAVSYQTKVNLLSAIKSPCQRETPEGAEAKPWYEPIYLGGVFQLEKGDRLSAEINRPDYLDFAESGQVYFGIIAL

Consider `CC(C)(c1cc(Br)c(O)c(Br)c1)c1cc(Br)c(O)c(Br)c1`, for which the max response in experiment [1] was -3.55% and -29% and 5.87%; in experiment [5], 4.03% and -9.48% and 2.35%; in experiment [15], -7.23% (inactive) and -3.95% (inactive) and -1.86% (inactive); in [18], 4.4% (inactive) and -1.06% (inactive) and -0.187% (inactive); in experiment [19], 5.04% (inactive) and -1.46% (inactive) and -3.35% (inactive); in [23] it was 18.1% (inactive) and 32.8% (inactive) and -0.114% (inactive). Further, the max response in experiment [24] was 4.59% (inactive) and 7.9% (inactive) and 1.02% (inactive). The outcome in [2], in experiment [3], in experiment [4], in experiment [6], in [7] and in [14] was inactive. In addition, the compound was called inactive in experiment [16] and in [17]. Also, the Potency entry in experiment [8], in [13], in [21] and in experiment [22] was “inactive” each time. Moreover, the Potency was 29.8 µM (active) and 23.7 µM (active) and 48.6 µM (active) in experiment [9]; 28.2 µM (active) in experiment [10]; 18.8 µM (active) in [12]; 44.7 µM (active) in experiment [20]. The activation in [11] is 2.39% (inactive) and 3.54% (inactive) and 2.16% (inactive).
